Sampled rows, rich in hits. Any-hit rate of the full collection: about 2.4%.
Nrf2 block – Nrf2 qHTS screen for inhibitors; Potency, µM (doses to about 46 µM), for inactives: at the top dose activity change, negative = inhibition, usual class: inhibitors; A549 ARE-Fluc reporter, luciferase luminescence, 18-24 h; 360,000 compounds, 2.1% hits; also: % is scaled to controls: 0 for no effect and ±100 for the full control effect; nearly all actives have a fitted effect of over 60% in size
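Nrf2 function is reported as luminescence of an ARE-controlled luciferase in A549 cells. Compounds were tested at several concentrations, and a CellTiter-Fluor read on the same wells flagged cytotoxicity.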
PINK1 modulator – A Quantitative High throughput Screen to Identify Chemical Modulators of PINK1 Expression | PINK1 immunofluorescence, high-content cytometry, 24 h | Potency, µM (series often up to 76.6 µM), for the others: top-dose activation (PINK1 increase), usual class: activators | 410,000 compounds, 0.2% hits | AID 624263, 2012; active = well fitted activation curve with a large enough effect; inconclusive = small, poorly fitted or top-dose-only effect; cell line not stated here; also: % of control where 0% means no effect; nearly all actives have a fitted effect of over 65% in size
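Decision-based qHTS: stable cells, 24 h exposure to five compound concentrations, CCCP as control. Fixed cells stained for PINK1 plus nuclear, mitochondrial and cell markers, cytometer read.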
Epigenetic reg – Quantitative High-Throughput Screen for Regulators of Epigenetic Control; Potency, µM (highest dose often 53.9 µM), without a hit: at the highest dose GFP activation, most hits filed as activators; murine LDR cells, GFP reporter derepression, 30 h; 280,000 compounds, 0.2% hits; also: % of control where 0% means no effect; nearly all actives have a fitted effect of over 60% in size
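Reporter derepression read as number of fluorescent GFP-positive objects, 20-120 um in size, counted by laser-scanning cytometer. Mouse LDR line with an epigenetically silenced CMV-GFP locus; compound incubation 30 h, 37 C.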
Nrf2 ARE act – qHTS of Nrf2 Activators | Potency, µM (highest dose often 46.1 µM), for inactives: top-dose activation, actives largely listed as activators | AREc32 ARE-luciferase reporter (MCF7-derived line), luminescence, 24 h | 410,000 compounds, 0.31% hits; also: % of control where 0% means no effect; nearly all actives have a fitted effect of over 65% in size
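ARE activation measured as luciferase luminescence (Steady-Glo, 30 min RT) in AREc32_Fluc cells after 24 hr compound exposure at 37 deg C, 5% CO2; cells seeded overnight at 1000/well in OPTI-MEM, 5% FBS.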
A549 tox-1 – Nrf2 qHTS screen for inhibitors: counterscreen for cytotoxicity; A549 ARE-Fluc cells, CellTiter-Fluor viability, 18-24 h; Potency, µM (doses to about 46 µM), without a hit: top-dose activity change, negative = cytotoxicity, hits mostly inhibitors; 390,000 compounds, 0.16% hits; also: % is scaled to controls: 0 for no effect and ±100 for the full control effect
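Cytotoxicity counterscreen: CellTiter-Fluor fluorescence was measured in A549 ARE_Fluc cells after 18-24 h of compound exposure in a concentration series. The subsequent BugLite luminescent read reports ARE-luciferase activity.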
FLuc counter 3 – Nrf2 qHTS screen for inhibitors: Purified Fluc Biochemical Counterscreen for Hit Validation; purified firefly luciferase, luminescence inhibition; 1,400 compounds, 4% hits; shares compounds with Nrf2 block; Potency, µM (doses to about 57.5 µM), for inactives: at the top dose activity change, negative = inhibition, actives largely listed as inhibitors; AID 720522, 2013; also: % is scaled to controls: 0 for no effect and ±100 for the full control effect; nearly all actives have a fitted effect of over 65% in size
Target sequence (P08659 whole entry, looked up): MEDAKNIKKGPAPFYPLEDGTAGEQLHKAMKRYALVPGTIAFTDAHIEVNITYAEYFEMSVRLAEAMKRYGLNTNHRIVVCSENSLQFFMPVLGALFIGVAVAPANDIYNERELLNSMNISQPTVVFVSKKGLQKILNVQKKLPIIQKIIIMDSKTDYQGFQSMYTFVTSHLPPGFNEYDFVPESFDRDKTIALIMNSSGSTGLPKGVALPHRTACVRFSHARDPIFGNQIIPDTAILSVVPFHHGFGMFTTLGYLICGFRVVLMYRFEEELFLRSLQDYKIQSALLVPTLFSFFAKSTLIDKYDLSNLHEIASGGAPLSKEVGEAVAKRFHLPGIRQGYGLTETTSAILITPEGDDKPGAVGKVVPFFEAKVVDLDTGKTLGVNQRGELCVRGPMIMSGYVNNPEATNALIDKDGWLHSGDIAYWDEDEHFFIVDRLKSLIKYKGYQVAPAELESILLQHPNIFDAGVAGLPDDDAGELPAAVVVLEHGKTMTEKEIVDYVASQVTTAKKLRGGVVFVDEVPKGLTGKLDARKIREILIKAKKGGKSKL
A549 tox-2 – Nrf2 qHTS screen for inhibitors: A549 ARE-Fluc Cytotoxicity Counterscreen for Hit Validation; A549 ARE-Fluc cells, cytotoxicity counterscreen; Potency, µM (highest dose often 46.1 µM), without a hit: at the highest dose activity change, negative = cytotoxicity, usual class: inhibitors; 1,400 compounds, 2% hits; AID 720523, 2013; shares compounds with Nrf2 block;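 also: cells exposed to compounds for 18 to 24 hours; % is scaled to controls: 0 for no effect and ±100 for the full control effect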
ARE-Fluc inh – Nrf2 qHTS screen for inhibitors: Nrf2 A549 ARE-Fluc Confirmation Assay for Hit Validation. 1,400 compounds, 74% hits. shares compounds with Nrf2 block. A549 ARE-firefly luciferase reporter, luminescence. Potency, µM (series often up to 46.1 µM), for the others: at the highest dose activity change, negative = inhibition, usual class: inhibitors; also: % is scaled to controls: 0 for no effect and ±100 for the full control effect; nearly all actives have a fitted effect of over 65% in size
* = called active by the depositor; ? = inconclusive; · = no result given; [ ] = remark or other dose. Unless noted, calls follow the shape of the dose curve; as a rule, active = well fitted curve in the direction sought with a large enough effect; inconclusive = small, poorly fitted or top-dose-only effect, or another doubt; inactive = no such curve, though single readings can be large; an effect the other way counts as inactive or inconclusive. Potency is read from the fitted curve at half-maximal effect.

SMILES | Nrf2 block | PINK1 modulator | Epigenetic reg | Nrf2 ARE act | A549 tox-1 | FLuc counter 3 | A549 tox-2 | ARE-Fluc inh
Cc1ncnc2nc[nH]c12 | · | · | · | · | · | -2.1% | -28.1% | 5.8µM*
CCC(C)N1CCC2(CC1)N=c1c(c3c4c5c(C)c(O)c3c(O)c1=NC(=O)C(C)=CC=C[C@H](C)[C@H](O)[C@@H](C)[C@@H](O)[C@@H](C)[C@H](OC(C)=O)[C@H](C)[C@@H](OC)C=CO[C@@](C)(O5)C4=O)N2 (some centres not stated) | 8.2µM* | 10.9% | · | -1.2% | ? | -14.1% | ? | ?
Cc1ccc(OCC(=O)NCCCNC(=O)c2cccnc2)cc1 | 1.84µM* | -0.6% | · | 0.0% | 0.3% | 0.6% | 2.3% | 6.1%
N#Cc1nc(NC2CCCC2)c2ncn(-c3cc(F)cc(F)c3)c2n1 | -4.5% | · | · | · | -7.7% | · | · | ·
CCCS(=O)(=O)NCc1c(C)ncc2c1CCN(C(=O)/C=C/c1ccc(F)cc1F)C2 | · | 1.1% | · | · | · | · | · | ·
CCOC(=O)c1sc(NC(=O)c2cc(-c3ccccc3C)nc3ccccc23)c(C#N)c1C | 4.11µM* | ? | -4.3% | 4.6% | ? | 12µM* | ? | 4.11µM*
NC1(C(=O)O)CCc2cc(P(=O)(O)O)ccc21 (configuration not stated) | · | · | 0.0% | · | · | · | · | ·
Cc1cc(C)c(S(=O)(=O)NCc2ccncc2)c(C)c1 | ? | 1.0% | -0.1% | 0.3% | -17.5% | 0.107µM* | -1.7% | 0.206µM*
O=C(O)C1=C[C@@H](c2ccc(Br)cc2)C[C@@H](OCc2ccc(CO)cc2)O1 | -4.3% | 2.6% | -4.5% | -0.3% | 7.2% | · | · | ·
CN(C)CCN(C)C(=O)c1ccc(-n2c(=O)c(=O)[nH]c3ccccc32)cc1 | · | · | -3.9% | · | · | · | · | ·
Cc1ccc(CCNc2ncnc(Cl)c2N)cc1 | 3.66µM* | -1.7% | · | 2.2% | ? | ? | -3.2% | ?
Cc1ccc2c(c1)N(S(=O)(=O)c1cc(-c3onc(C)c3C)ccc1C)CCO2 | 8.2µM* | 2.3% | 0.8% | 0.2% | 1.4% | 0.7% | 2.1% | ?
O=C(/C=C/Nc1ccccc1Oc1ccccc1)c1ccco1 | 6.7% | 0.5% | ? | ? | -2.7% | · | · | ·
O=C(NC(NC(=S)Nc1c(Cl)cc(Cl)cc1Cl)C(Cl)(Cl)Cl)OCc1ccccc1 (configuration not stated) | 2.91µM* | ? | 3.2% | 12.2% | ? | -3.7% | ? | 23.1µM*
c1ccc(NCCc2ccccn2)cc1 | ? | -3.1% | · | 0.1% | -0.1% | · | · | ·
O=C(NCc1ccco1)c1nc2c(nnn2Cc2ccccc2Cl)c(=O)[nH]1 | 4.61µM* | -1.3%[38.3 µM] | -2.0% | -1.9% | ? | -5.9% | ? | 6.51µM*
COCC(=O)Nc1cc(C(=O)N2CCC(c3ccccc3)CC2)cc2nc(-c3ccccc3)n(C)c12 | · | 5.2% | · | · | · | · | · | ·
Clc1ccc(/C=C/c2ccnc3ccccc23)c(Cl)c1 | · | · | · | · | · | ? | -6.0% | ?
COc1cc(=O)n2c(c1C(=O)NCc1ccco1)CCN(Cc1ccc3ccccc3c1)CC2 | · | 1.9% | · | · | · | · | · | ·
